Inconclusive results are not listed. Entries that show only a call come without a potency. Calls of active or inactive are those of the source. Unless noted, calls come from the whole dose curve; as a rule, active = well fitted curve in the direction sought with a large enough effect; inconclusive = small, poorly fitted or top-dose-only effect, or another doubt; inactive = no such curve, though single readings can be large; an effect the other way counts as inactive or inconclusive.
Experiments:
[1] = Natriuretic polypeptide receptor (hNpr1) antagonism - Pilot counterscreen GloSensor control cell line (AID 1347045; calls by dose curve; note: series mostly up to about 38 µM)
In short: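 This counterscreen uses HEK293 cells expressing the GIP/pGS-40F cGMP biosensor. Compound-treated cells are challenged with 50 uM sodium nitroprusside, and the luciferase signal is compared before and after stimulation.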

[2] = molecular target: Atrial natriuretic peptide receptor 1 (Homo sapiens) (UniProt P16066); test: Natriuretic polypeptide receptor (hNpr1) antagonism - Pilot screen (AID 1347049; calls by dose curve;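 note: agonist-evoked cGMP luminescence read 20 min after hNppA addition; series mostly up to about 58 µM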)
Atrial natriuretic peptide receptor 1 (Homo sapiens), sequence (P16066 whole entry, looked up): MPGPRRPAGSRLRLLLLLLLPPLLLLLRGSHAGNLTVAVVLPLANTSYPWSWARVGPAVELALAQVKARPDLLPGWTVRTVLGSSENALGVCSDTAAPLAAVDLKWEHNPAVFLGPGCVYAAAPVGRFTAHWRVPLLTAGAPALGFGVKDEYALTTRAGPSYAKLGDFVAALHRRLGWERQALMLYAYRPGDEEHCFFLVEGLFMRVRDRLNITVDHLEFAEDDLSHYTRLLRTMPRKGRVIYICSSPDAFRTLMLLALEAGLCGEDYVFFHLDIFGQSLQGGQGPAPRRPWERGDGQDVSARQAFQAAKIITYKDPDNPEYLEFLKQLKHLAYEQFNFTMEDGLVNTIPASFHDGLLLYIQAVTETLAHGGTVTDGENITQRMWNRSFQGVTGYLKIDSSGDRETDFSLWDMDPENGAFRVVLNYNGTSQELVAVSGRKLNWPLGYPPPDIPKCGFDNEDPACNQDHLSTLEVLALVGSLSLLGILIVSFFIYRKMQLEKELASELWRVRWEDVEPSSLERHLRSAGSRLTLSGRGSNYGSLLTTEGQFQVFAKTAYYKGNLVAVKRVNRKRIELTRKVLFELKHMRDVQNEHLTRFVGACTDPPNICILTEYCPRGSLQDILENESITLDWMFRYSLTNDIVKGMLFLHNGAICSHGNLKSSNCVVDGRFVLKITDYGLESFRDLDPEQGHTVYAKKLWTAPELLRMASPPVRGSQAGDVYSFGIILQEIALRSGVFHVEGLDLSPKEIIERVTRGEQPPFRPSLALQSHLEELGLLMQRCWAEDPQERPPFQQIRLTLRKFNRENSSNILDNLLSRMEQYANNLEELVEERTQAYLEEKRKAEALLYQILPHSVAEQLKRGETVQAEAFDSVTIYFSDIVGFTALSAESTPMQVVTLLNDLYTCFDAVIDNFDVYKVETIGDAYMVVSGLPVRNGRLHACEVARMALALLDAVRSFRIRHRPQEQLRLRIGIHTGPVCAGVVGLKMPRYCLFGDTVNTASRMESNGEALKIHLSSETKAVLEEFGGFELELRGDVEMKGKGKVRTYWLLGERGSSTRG
In short: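 HEK293 cells co-expressing hNpr1 and the GloSensor pGS-40F cGMP luciferase sensor were preloaded with 2% GloSensor reagent for 2 h. Compounds were added for 30 min at room temperature, then cells were stimulated with 0.1 nM hNppA for 20 min before luminescence readout.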

[3] = molecular target: Atrial natriuretic peptide receptor 2 (Homo sapiens) (UniProt P20594); test: Natriuretic polypeptide receptor (hNpr2) antagonism - Pilot subtype selectivity assay (AID 1347050; calls by dose curve)
Atrial natriuretic peptide receptor 2 (Homo sapiens), sequence (P20594 whole entry, looked up): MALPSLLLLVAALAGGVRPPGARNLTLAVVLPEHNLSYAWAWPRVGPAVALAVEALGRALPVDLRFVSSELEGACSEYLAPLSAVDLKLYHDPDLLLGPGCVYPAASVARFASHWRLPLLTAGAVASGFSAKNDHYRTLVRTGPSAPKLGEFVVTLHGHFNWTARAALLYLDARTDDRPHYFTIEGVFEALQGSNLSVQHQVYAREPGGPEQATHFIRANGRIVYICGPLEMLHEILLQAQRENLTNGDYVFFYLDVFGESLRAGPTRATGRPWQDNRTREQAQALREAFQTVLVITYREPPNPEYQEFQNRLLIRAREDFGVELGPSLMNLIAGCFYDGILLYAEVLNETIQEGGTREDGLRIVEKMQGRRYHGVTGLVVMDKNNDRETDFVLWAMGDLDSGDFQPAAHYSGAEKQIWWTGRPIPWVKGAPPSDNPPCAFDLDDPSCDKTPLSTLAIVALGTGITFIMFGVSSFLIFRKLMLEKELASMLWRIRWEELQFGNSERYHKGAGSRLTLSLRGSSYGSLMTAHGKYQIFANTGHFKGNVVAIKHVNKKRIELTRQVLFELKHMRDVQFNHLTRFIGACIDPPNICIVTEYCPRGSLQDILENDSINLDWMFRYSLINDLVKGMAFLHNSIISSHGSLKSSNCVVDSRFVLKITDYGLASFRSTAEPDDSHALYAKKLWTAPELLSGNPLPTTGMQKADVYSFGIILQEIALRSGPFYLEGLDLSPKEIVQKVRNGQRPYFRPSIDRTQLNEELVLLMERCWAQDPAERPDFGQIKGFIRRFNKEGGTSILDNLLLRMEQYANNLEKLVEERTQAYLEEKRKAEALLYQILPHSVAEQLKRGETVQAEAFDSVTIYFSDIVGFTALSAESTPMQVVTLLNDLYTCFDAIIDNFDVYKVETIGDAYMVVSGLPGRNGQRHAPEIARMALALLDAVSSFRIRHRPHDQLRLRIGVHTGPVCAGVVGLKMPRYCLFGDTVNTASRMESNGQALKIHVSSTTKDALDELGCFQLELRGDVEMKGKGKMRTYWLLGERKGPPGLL
In short: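 cGMP-sensor HEK293/hNpr2 cells; 2% GloSensor reagent 2 h RT; compounds 30 min; baseline luminescence read; 1 nM hNppC agonist 20 min RT; final luminescence read by CCD camera. Antagonism = reduced post-agonist signal.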

[4] = NS1 protein of Zika virus - qHTS assay to identify small molecule inhibitors in human HEK 293 cells (AID 1347053); note: nearly all actives have a fitted effect of over 55% in size; note: potency is the fitted concentration of half-maximal effect
In short: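 Following 20 h seeding, HEK 293 cells took compound, then 1 h later ZIKV MR766 (MOI = 0.5). Incubation ran 24 h at 37 C before TR-FRET detection of NS1; a drop in signal indicates inhibition.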

[5] = molecular target: T1, Tyrosine-protein phosphatase non-receptor type substrate 1 (Homo sapiens) + Leukocyte surface antigen CD47 (Homo sapiens) (UniProt P78324+Q08722); test: CD47-SIRPalpha protein protein interaction - LANCE assay qHTS validation (AID 1347057; active = well fitted curve in the direction sought with a large enough effect in the signal ratio, with a control signal flat, not every such curve was filed as active; the % refers to the signal ratio; note: series mostly up to about 38 µM)
T1 sequence (P78324 whole entry, looked up): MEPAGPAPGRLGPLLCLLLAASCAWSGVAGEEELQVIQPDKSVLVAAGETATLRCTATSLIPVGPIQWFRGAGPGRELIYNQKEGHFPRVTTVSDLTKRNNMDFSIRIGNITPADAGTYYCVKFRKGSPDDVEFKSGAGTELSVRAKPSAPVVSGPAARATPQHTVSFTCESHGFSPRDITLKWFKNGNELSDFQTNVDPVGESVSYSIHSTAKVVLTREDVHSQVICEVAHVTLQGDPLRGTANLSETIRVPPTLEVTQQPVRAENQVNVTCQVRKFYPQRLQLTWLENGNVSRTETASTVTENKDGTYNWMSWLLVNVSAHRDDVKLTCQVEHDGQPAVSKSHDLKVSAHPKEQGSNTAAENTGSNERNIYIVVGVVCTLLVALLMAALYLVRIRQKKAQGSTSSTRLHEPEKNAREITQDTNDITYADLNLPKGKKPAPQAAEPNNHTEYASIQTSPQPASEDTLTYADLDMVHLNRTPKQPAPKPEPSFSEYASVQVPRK
T1 sequence (Q08722 whole entry, looked up): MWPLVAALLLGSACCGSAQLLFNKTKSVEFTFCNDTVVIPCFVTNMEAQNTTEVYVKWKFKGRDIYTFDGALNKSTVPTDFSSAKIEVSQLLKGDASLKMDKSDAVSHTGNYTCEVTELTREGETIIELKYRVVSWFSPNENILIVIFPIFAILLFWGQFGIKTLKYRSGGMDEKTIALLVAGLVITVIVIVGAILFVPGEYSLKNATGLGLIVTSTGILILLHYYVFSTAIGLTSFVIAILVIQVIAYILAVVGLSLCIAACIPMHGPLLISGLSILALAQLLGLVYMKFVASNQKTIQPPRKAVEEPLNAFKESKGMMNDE
In short: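 First, His-tagged CD47 and Eu-labelled anti-His antibody met the compound for 30 min; next, site-specifically biotinylated SIRPalpha was added for 30 min; finally streptavidin-APC was added before reading the TR-FRET ratio.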

[6] = molecular target: T1, Tyrosine-protein phosphatase non-receptor type substrate 1 (Homo sapiens) + Leukocyte surface antigen CD47 (Homo sapiens); test: CD47-SIRPalpha protein protein interaction - Alpha assay qHTS validation (AID 1347059);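 note: bead proximity luminescence from CD47 binding SIRPalpha after compound preincubation with SIRPalpha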
In short: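 Soluble extracellular domains: Avi-tag biotinylated SIRPalpha (25 nM) preincubated 30 min RT with compound, then 6His-CD47 (12.5 nM) 30 min; Ni-NTA acceptor and streptavidin donor beads (10 ug/mL) 30 min, AlphaScreen read. PBS pH 7.4, 0.05% IGEPAL.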

[7] = molecular target: Parathyroid hormone/parathyroid hormone-related peptide receptor (Homo sapiens) (UniProt Q03431); test: qHTS for PTHR1 Agonists: Optimization Screen against the NCGC LOPAC library (AID 1347079);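 note: GloSensor cAMP luminescence in HEK-293 GP2 cells expressing human PTHR1 with IBMX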
Parathyroid hormone/parathyroid hormone-related peptide receptor (Homo sapiens), sequence (Q03431 whole entry, looked up): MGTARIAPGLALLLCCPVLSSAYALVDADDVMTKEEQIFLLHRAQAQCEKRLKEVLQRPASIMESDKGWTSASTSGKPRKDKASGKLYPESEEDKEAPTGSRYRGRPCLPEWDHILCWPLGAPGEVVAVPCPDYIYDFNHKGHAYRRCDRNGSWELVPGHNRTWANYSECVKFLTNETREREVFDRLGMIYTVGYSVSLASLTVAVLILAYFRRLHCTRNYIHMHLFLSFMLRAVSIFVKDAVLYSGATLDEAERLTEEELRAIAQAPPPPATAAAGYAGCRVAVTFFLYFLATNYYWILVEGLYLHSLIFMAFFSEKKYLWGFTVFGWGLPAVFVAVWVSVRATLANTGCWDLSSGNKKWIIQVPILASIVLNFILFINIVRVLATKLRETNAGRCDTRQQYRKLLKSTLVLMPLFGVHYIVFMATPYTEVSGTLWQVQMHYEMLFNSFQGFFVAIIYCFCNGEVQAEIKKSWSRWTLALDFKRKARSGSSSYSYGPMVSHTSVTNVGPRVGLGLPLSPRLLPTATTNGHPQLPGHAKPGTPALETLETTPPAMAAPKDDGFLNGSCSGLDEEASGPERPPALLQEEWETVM
In short: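 Compounds were tested across a qHTS titration. PTHR1-expressing GP2 cells report cAMP rises via GloSensor luminescence after 1 hr compound exposure at 37C with IBMX present.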

[8] = qHTS for Inhibitors of the Functional Ribonucleoprotein Complex (vRNP) of Lassa (LASV) Arenavirus: LASV Primary Screen - GLuc reporter signal (AID 1347082; calls by dose curve; tested in HEK293 reporter line; note: nearly all actives have a fitted effect of over 60% in size; note: potency is the fitted concentration of half-maximal effect)
[9] = P-glycoprotein substrates identified in KB-8-5-11 adenocarcinoma cell line, qHTS therapeutic library screen (AID 1346987); note: nearly all actives have a fitted effect of over 65% in size; note: potency is the fitted concentration of half-maximal effect
In short: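 P-gp-mediated resistance screen: KB-8-5-11 cells treated 72 h with compounds in dose-response. CellTiter-Glo viability.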

| Compound | Potency [1] | Potency [2] | Potency [3] | Potency [4] | outcome [5] | Potency [6] | outcome [7] | Potency [8] | Potency [9] |
| --- | --- | --- | --- | --- | --- | --- | --- | --- | --- |
| C[C@@H]1O[C@H](C[N+](C)(C)C)C[C@H]1O | inactive | inactive | inactive | inactive | inactive | inactive | inactive | inactive | – |
| O=C1CCCN1CC#CCN1CCCC1 | inactive | inactive | inactive | inactive | inactive | inactive | inactive | inactive | – |
| C=CCN1CC[C@]23CCCCC2[C@H]1Cc1ccc(O)cc13 (some centres undefined) | inactive | inactive | inactive | inactive | inactive | inactive | inactive | inactive | – |
| C[C@]12CC[C@@H]3[C@@H](CCC4=CC(=O)CC[C@@H]43)[C@@H]1CC[C@@H]2OC(=O)CCc1ccccc1 | – | – | – | inactive | – | – | – | inactive | 5.8 µM (active) |
| CCO/N=C(\CC)C1=C(O)CC(c2c(C)cc(C)cc2C)CC1=O (centres undefined) | – | – | – | – | – | – | – | inactive | inactive |
| O=C(O)CC[N+](=O)[O-] | inactive | inactive | inactive | inactive | inactive | inactive | inactive | inactive | – |
| NC(CCP(=O)(O)O)C(=O)O (centres undefined) | inactive | inactive | inactive | inactive | inactive | inactive | inactive | inactive | – |
| CC[C@H]1C=CC=CC[C@@H](C)[C@H](O)[C@@](C)(O)C(=O)[C@@H](C)[C@H](O)[C@@H](C)C(=O)[C@@H](C)[C@H](O)[C@@H](C)C=CC(=O)O[C@@H]2[C@@H](C)[C@H](CC1)O[C@]1(CC[C@H](C)[C@H](C[C@@H](C)O)O1)[C@H]2C | – | – | – | 18.7 µM (active) | – | – | – | 0.137 µM (active) | 1.05 µM (active) |
| COCCOCCO | – | – | – | inactive | – | – | – | inactive | inactive |
| Cc1nccc2c1[nH]c1ccccc12 | inactive | inactive | inactive | inactive | inactive | inactive | inactive | inactive | – |
